Measured values taken from PubChem BioAssay AID1159580 (chemical genetic matrix, 2015).
Where “and” joins values, the source holds several entries; their conditions need not be identical. Identical values can stand only once. Out of some 5,500 compounds screened, about 2,000 (36%) were called active. Not shown: some 18% with an inconclusive outcome. Rule as the data show it: active = normalized growth mostly below about 0.91 (no sharp cut-off); inconclusive = no clear call, values can overlap the other calls; inactive = mostly above about 0.92. The list shows a part of the results.

Experiment: chemical genetic growth profiling, strain panel (AID 1159580);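 also: tested at 20 µM; growth read once vehicle control cultures reached saturation at 30 °C; 1 = growth at the plate median or of vehicle wells; lower values mean less growth of the strain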
Conditions: S. cerevisiae deletion strains, growth OD

Measured: normalized growth

CC(C)[N+](C)(CCOC(=O)C1c2ccccc2Oc2ccccc21)C(C)C
inactive: locus YAL013W, strain DEP1, hits give low values 1.01 | locus YAL021C, strain ccr4, hits give low values 1.01 | locus YAL026C, strain drs2, hits give low values 1.03 | locus YAL030W, strain snc1, hits give low values 1.02 | locus YAL040C, strain CLN3, hits give low values 1.01 | locus YBL061C, strain skt5, hits give low values 0.989 | locus YBR009C, strain hhf1, hits give low values 0.997 | locus YBR021W, strain FUR4, hits give low values 1.02 | locus YBR023C, strain chs3, hits give low values 1.02 | locus YBR171W, strain sec66, hits give low values 1.01 | locus YBR229C, strain ROT2, hits give low values 0.997 | locus YBR231C, strain swc5, hits give low values 1.01 | locus YBR279W, strain paf1, hits give low values 0.99 | locus YCL011C, strain gbp2, hits give low values 1.01 | locus YCL016C, strain dcc1, hits give low values 1.01 | locus YCL029C, strain bik1, hits give low values 1.01 | locus YCL061C, strain MRC1 (second series), hits give low values 1.01 | locus YCL069W, strain vba3, hits give low values 0.993 | locus YCR088W, strain abp1, hits give low values 1.01 | locus YDL005C, strain med2, hits give low values 1.02 | locus YDL035C, strain GPR1, hits give low values 1.01 | locus YDL040C, strain nat1, hits give low values 0.996 | locus YDL074C, strain BRE1, hits give low values 1.02 | locus YDL101C, strain DUN1, hits give low values 1 | locus YDL134C, strain PPH21, hits give low values 1 | locus YDL185W, strain tfp1, hits give low values 1 | locus YDL192W, strain arf1, hits give low values 1.01 | locus YDR001C, strain nth1, hits give low values 0.996 | locus YDR069C, strain doa4, hits give low values 1 | locus YDR101C, strain arx1, hits give low values 0.997 | locus YDR137W, strain rgp1, hits give low values 1.01 | locus YDR150W, strain NUM1, hits give low values 1.01 and 1 | locus YDR159W, strain sac3, hits give low values 0.987 | locus YDR162C, strain NBP2, hits give low values 1.02 | locus YDR195W, strain ref2 0.976 | locus YDR297W, strain sur2, hits give low values 0.999 | locus YDR318W, strain mcm21, hits give low values 1.01 | locus YDR334W, strain swr1, hits give low values 1 | locus YDR335W, strain msn5, hits give low values 1.01 | locus YDR363W, strain ESC2, hits give low values 1.05 | locus YDR388W, hits give low values 1.01 | locus YDR392W, strain spt3, hits give low values 0.98 | locus YDR502C, strain sam2, hits give low values 1 | locus YEL003W, strain gim4, hits give low values 1 | locus YEL037C, strain rad23, hits give low values 0.995 | locus YEL061C, strain CIN8 (second series), hits give low values 0.995 | locus YEL061C, strain CIN8, hits give low values 1.01 | locus YER002W, strain NOP16, hits give low values 1.02 | locus YER015W, strain faa2, hits give low values 1.01 | locus YER016W, strain bim1, hits give low values 1.01 | locus YER110C, hits give low values 1 | locus YER111C, strain swi4, hits give low values 0.993 | locus YER155C, strain BEM2 (second series), hits give low values 0.955 | locus YER155C, strain BEM2, hits give low values 1.01 | locus YER167W, strain BCK2, hits give low values 1.01 | locus YFR010W, strain ubp6, hits give low values 0.994 | locus YGL078C, strain dbp3, hits give low values 1.01 | locus YGL086W, strain mad1, hits give low values 0.998 | locus YGL167C, strain pmr1, hits give low values 0.997 | locus YGL173C, strain kem1, hits give low values 1 | locus YGL227W, strain vid30, hits give low values 1.02 | locus YGL240W, strain doc1, hits give low values 0.983 | locus YGL248W, strain PDE1, hits give low values 0.997 | locus YGL253W, strain hxk2, hits give low values 1.02 | locus YGR078C, strain PAC10, hits give low values 1 and 1.01 | locus YGR135W, strain pre9, hits give low values 1.01 | locus YGR229C, strain SMI1, hits give low values 1.02 | locus YGR252W, strain gcn5, hits give low values 0.956 | locus YHR013C, strain ard1, hits give low values 1.04 | locus YHR027C, strain rpn1, hits give low values 1.01 | locus YHR030C, strain SLT2, hits give low values 1 and 1.05 | locus YHR079C, strain IRE1 (second series), hits give low values 1.01 | locus YHR079C, strain IRE1, hits give low values 1.05 | locus YHR094C, strain hxt1, hits give low values 1 | locus YHR129C, strain ARP1, hits give low values 1 | locus YHR142W, strain chs7, hits give low values 0.994 | locus YHR200W, strain rpn10, hits give low values 1.01 | locus YIL066C, strain RNR3, hits give low values 1.01 | locus YIL073C, strain SPO22, hits give low values 1.03 | locus YIL125W, strain kgd1, hits give low values 1.01 | locus YIR030C, strain dcg1, hits give low values 1.01 | locus YJL092W, strain hpr5, hits give low values 1 | locus YJL095W, strain BCK1 (second series), hits give low values 1.01 | locus YJL095W, strain BCK1, hits give low values 0.996 and 1.01 | locus YJL115W, strain asf1, hits give low values 1 | locus YJL129C, strain trk1, hits give low values 1.01 | locus YJL134W, strain LCB3, hits give low values 1.01 | locus YJL154C, strain vps35, hits give low values 1.01 | locus YJL164C, strain tpk1, hits give low values 0.995 | locus YJL166W, strain qcr8, hits give low values 0.98 | locus YJL168C, strain set2, hits give low values 1 | locus YJL187C, strain SWE1 (second series), hits give low values 1 | locus YJR043C, strain POL32, hits give low values 1 | locus YJR066W, strain TOR1, hits give low values 0.985
